Experimental data as given in the supplement of paper PMC6555819.

Key:
Assay in all cases: PBM binding z-score (relative to random genomic background probes); higher = stronger binding; sequences stand for … in GC…GCGATTGACAGCGTAGAATGAAGG
[1] = system: PPARg:RXRa DBDmut IVT, anti-RXR (DBD mutation: RXRa K156A/R161A, NR concentration 270 nM, RXRa partner concentration 90 nM)
Outline: (§1)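 Probes were double-stranded and carried 34-nt variable regions with direct-repeat seeds, single-nucleotide variants, half-site ablations and random human genomic background sequences, printed on custom Agilent 4×180K protein-binding microarrays. Arrays were incubated 1 h with ligand-free nuclear receptor dimers in PBS pH 7.4, 2% milk, 0.02% Triton X-100, 1 mM DTT, 0.2 mg/mL BSA and 0.4 mg/ml salmon testes DNA. Antibodies against each partner (one per run) detected binding, and scanned fluorescence was regression-normalized. Binding z-scores use the random background probes as reference.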

[2] = system: PPARg:RXRa IVT, anti-PPARg (NR concentration 270 nM, RXRa partner concentration 90 nM)
Outline: as §1

[3] = system: PPARg DBDmut:RXRa IVT, anti-PPARg (DBD mutation: PPARg1 K132A/R137A, NR concentration 270 nM, RXRa partner concentration 90 nM)
Outline: as §1

[4] = system: PPARg DBDmut IVT, anti-PPARg (DBD mutation: PPARg1 K132A/R137A, NR concentration 270 nM)
Outline: as §1

[5] = system: PPARg homodimer (NR concentration 180 nM)
Outline: as §1

[6] = system: PXR:RXRa (NR concentration 270 nM, RXRa partner concentration 90 nM)
Outline: as §1

[7] = system: PXR homodimer (NR concentration 270 nM)
Outline: as §1

[8] = system: RARa:RXR (NR concentration 270 nM, RXRa partner concentration 90 nM)
Outline: as §1

[9] = system: RARa homodimer (NR concentration 270 nM)
Outline: as §1

[10] = system: RARb:RXRa (NR concentration 270 nM, RXRa partner concentration 90 nM)
Outline: as §1

| Sequence | PBM binding z-score [1] | PBM binding z-score [2] | PBM binding z-score [3] | PBM binding z-score [4] | PBM binding z-score [5] | PBM binding z-score [6] | PBM binding z-score [7] | PBM binding z-score [8] | PBM binding z-score [9] | PBM binding z-score [10] |
| --- | --- | --- | --- | --- | --- | --- | --- | --- | --- | --- |
| CGTCCAAGGTCAATGCTAGGTCAGTGACAGCATT | 3.59 | 4.07 | 0.933 | 0.0917 | 5.74 | 4.98 | 1.04 | 6.17 | 2.41 | 5.26 |
| TCATAAAGGTAAAGGTGAAAGTCGAACGATATGA | 2.88 | 3.1 | 1.14 | 0.528 | 1.69 | 1.3 | -0.127 | 2.37 | 0.551 | 2.66 |
| CGTCCAAAGTCAGCAGGTCAGTGAAAGCGACGTG | 0.261 | 0.191 | -0.441 | -1.08 | 0.985 | 0.594 | -0.2 | 0.951 | -0.229 | 2.05 |
| CCTAGTTGGTCAGGAGGTCACGCACCGGATATGA | 1.74 | 4.03 | 0.246 | -0.0131 | 3.74 | 4.85 | 1.04 | 5.52 | 2.11 | 4.06 |
| AGGATGAGGTTATACGTAGATCAGGGAAGAAAGT | 0.241 | 0.698 | 1.41 | 0.577 | 1.34 | 1.6 | 1.47 | 1.71 | 1.01 | 1.77 |
| GCTTACGGGTCAACGGTTATAGCATGAATAGAAT | 4.03 | 4.42 | 2.69 | 0.764 | 1.62 | 3.16 | 0.0463 | 4.02 | 0.362 | 4.08 |
| TCATATATGTAAACAGGTGAAAGTCCGTAAGTTA | 2.85 | 1.7 | 1.25 | 1.22 | 0.985 | 1.08 | 0.358 | 1.24 | 0.262 | 0.572 |
| ATATGTAGGTTAGCAGGGGTCATTCAGACTAGGC | 6.72 | 6.32 | 3.05 | 2.47 | 4.78 | 6.38 | 2.6 | 6.55 | 2.44 | 3.5 |
| CCTGCTATGTCAATGGTCAGCTAAAGCAGCTCGC | 0.388 | 0.02 | -1.09 | -1.11 | -0.369 | -0.209 | -0.703 | -0.142 | -0.762 | 0.77 |
| TCTCGGAGGACACGAAAGGCCAGAGCTCGACATC | 1.19 | -0.0515 | -0.613 | -0.159 | -0.541 | -0.141 | -0.472 | 0.327 | -0.569 | 1.82 |
| CCTACTGGACCAAAAAGGTCATTGATGCCGATAA | 1.82 | 2.46 | -0.0112 | -0.226 | 4.04 | 4.77 | 2.35 | 5.09 | 3.15 | 3.96 |
| AGAATGAGGTTGAGATCAGGGAAACAGAATACAT | -0.749 | -0.0669 | 0.897 | 0.0775 | 0.146 | 0.154 | 0.387 | 0.681 | 0.16 | 0.263 |
| CCTACTGGGGCATAAGGTTACCATAAGCCAGCCC | 4.53 | 5.02 | 0.0293 | -0.184 | 1.28 | 0.306 | 0.0136 | 1.42 | 0.103 | 1.74 |
| TCTTGTAGATCAAACAGGTTAAGAAAGCCTGAGT | 1.7 | 0.783 | 1.28 | 0.534 | -0.369 | 0.754 | 0.338 | 0.849 | 0.0835 | 0.288 |
| TTACCAAGGTGAGCTGAGGTCATTGATCCAACTC | 1.49 | 2.8 | -0.00582 | -0.0839 | 1.23 | 6.15 | 3.42 | 4.75 | 0.362 | 3.44 |
| CCGACTGGGGCAGGAAGGTTACCATACCATCCGG | 1.39 | 2.05 | -0.739 | -1.79 | 0.462 | -0.00877 | -0.202 | 0.286 | -0.388 | 0.913 |
| AGAATGAGGTTAAGATCGGGGAAACAGAATACAT | 3.24 | 2.85 | 1.19 | 0.972 | 1.09 | 0.98 | 0.624 | 1.93 | 0.617 | 1.95 |
| ATCTCTAGGTAGAGATAGTTCAGTGAATGCAAAT | -0.289 | 0.0847 | 0.624 | 0.987 | 0.293 | 0.338 | 0.253 | 0.641 | 0.194 | 0.242 |
| ACGAGCAGGCCAAGGGTCACTCAAGATTAGTCCG | 0.294 | 2.7 | -0.273 | -0.61 | 1.76 | 3.15 | -0.226 | 4.01 | 0.319 | 3.69 |
| TCTAGATGGTCACGGAGGTCACACACGACGGGTA | 2.1 | 3.58 | 1.44 | 1.08 | 4.17 | 4.87 | 2.07 | 5.06 | 1.56 | 3.9 |
| GCTTGTAGATCAAGGTTATGAAAGACTAAGCTAA | 1.21 | 0.962 | 0.000562 | 0.0061 | 0.45 | 0.681 | -0.0933 | 0.915 | -0.0399 | 0.632 |
| GCTTGTAGATCAAGGTTAGGAAAGACTAAGCTAA | 1.45 | 0.637 | -0.619 | 0.0428 | -0.189 | -0.276 | -0.422 | -0.0199 | -0.3 | 0.336 |
| TCATATAGGTCAAGGTGAAAGTCGAACGATATGA | 6.82 | 7.8 | 3.34 | 3.56 | 2.98 | 3.06 | 0.0786 | 3.99 | 0.732 | 4.84 |
| GGACCGAGGGCAAAGTTGATAGCATCTGTCGACG | 0.973 | 1.67 | -0.427 | -0.551 | 0.198 | 1.04 | -0.387 | 1.26 | -0.439 | 2.4 |
| GCATATAGATAATACAAGGTGAAAGTCCGATTGT | 0.0768 | 0.523 | 1.29 | 0.755 | 0.731 | 0.197 | 0.246 | 0.795 | 0.194 | 0.165 |
